Data: PubChem BioAssay AID1159580 (chemical genetic matrix, 2015)
In all, about 5,500 compounds went through this assay and about 2,000 (36%) were called active. About 18% were inconclusive and are not listed. No stated cut-off is given here; in the data, active means normalized growth mostly below about 0.91 (no sharp cut-off); inconclusive means no clear call, values can overlap the other calls; inactive means mostly above about 0.92. The list shows a part of the results.

Assay: chemical genetic growth profiling, strain panel (AID 1159580);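 further: tested at 20 µM; growth read once vehicle control cultures reached saturation at 30 °C; 1 = growth at the plate median or of vehicle wells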
Conditions: growth OD

Measured: normalized growth

O=C(OCc1ccccc1)c1ccccc1
active: S. cerevisiae deletion strains, locus YKR001C, strain vps1, stronger effect = lower value 0.789 | S. cerevisiae deletion strains, locus YLR113W, strain HOG1, stronger effect = lower value 0.783 | S. cerevisiae deletion strains, locus YLR262C, strain YPT6 (second series), stronger effect = lower value 0.739 | S. cerevisiae deletion strains, locus YLR320W, strain mms22, stronger effect = lower value 0.835 | S. cerevisiae deletion strains, locus YNL071W, strain lat1, stronger effect = lower value 0.889 | S. cerevisiae deletion strains, locus YNL307C, strain MCK1, stronger effect = lower value 0.798 | S. cerevisiae deletion strains, locus YOR106W, strain vam3, stronger effect = lower value 0.859 | S. cerevisiae deletion strains, locus YOR184W, strain ser1, stronger effect = lower value 0.655 | S. cerevisiae deletion strains, locus YOR231W, strain MKK1, stronger effect = lower value 0.86
inactive: S. cerevisiae deletion strains, locus YKL009W, strain mrt4, stronger effect = lower value 0.934 | S. cerevisiae deletion strains, locus YKL068W, stronger effect = lower value 0.961 | S. cerevisiae deletion strains, locus YKL085W, strain MDH1 (second series), stronger effect = lower value 0.957 | S. cerevisiae deletion strains, locus YKL085W, strain MDH1, stronger effect = lower value 0.957 | S. cerevisiae deletion strains, locus YKL160W, strain elf1, stronger effect = lower value 0.951 | S. cerevisiae deletion strains, locus YKL190W, strain CNB1, stronger effect = lower value 1 | S. cerevisiae deletion strains, locus YKR026C, strain gcn3, stronger effect = lower value 0.954 | S. cerevisiae deletion strains, locus YKR091W, strain srl3, stronger effect = lower value 0.952 | S. cerevisiae deletion strains, locus YLL001W, strain dnm1, stronger effect = lower value 0.945 | S. cerevisiae deletion strains, locus YLL026W, stronger effect = lower value 0.953 | S. cerevisiae deletion strains, locus YLL041C, strain sdh2, stronger effect = lower value 0.965 | S. cerevisiae deletion strains, locus YLR027C, strain aat2, stronger effect = lower value 0.954 | S. cerevisiae deletion strains, locus YLR039C, strain RIC1, stronger effect = lower value 0.83 | S. cerevisiae deletion strains, locus YLR058C, strain SHM2, stronger effect = lower value 0.987 | S. cerevisiae deletion strains, locus YLR102C, strain apc9, stronger effect = lower value 0.969 | S. cerevisiae deletion strains, locus YLR221C, strain rsa3, stronger effect = lower value 0.925 | S. cerevisiae deletion strains, locus YLR258W, strain gsy2, stronger effect = lower value 0.956 | S. cerevisiae deletion strains, locus YLR262C, strain YPT6, stronger effect = lower value 0.839 | S. cerevisiae deletion strains, locus YLR268W, strain sec22, stronger effect = lower value 0.941 | S. cerevisiae deletion strains, locus YLR330W, strain CHS5, stronger effect = lower value 0.982 | S. cerevisiae deletion strains, locus YLR342W, strain FKS1 (second series), stronger effect = lower value 0.906 | S. cerevisiae deletion strains, locus YLR342W, strain FKS1, stronger effect = lower value 0.944 | S. cerevisiae deletion strains, locus YLR357W, strain rsc2, stronger effect = lower value 1.05 | S. cerevisiae deletion strains, locus YLR370C, strain arc18, stronger effect = lower value 0.969 | S. cerevisiae deletion strains, locus YLR371W, strain rom2, stronger effect = lower value 0.966 | S. cerevisiae deletion strains, locus YLR384C, strain iki3, stronger effect = lower value 0.974 | S. cerevisiae deletion strains, locus YLR418C, strain cdc73, stronger effect = lower value 0.885 | S. cerevisiae deletion strains, locus YML016C, strain PPZ1, stronger effect = lower value 0.991 | S. cerevisiae deletion strains, locus YML032C, strain rad52, stronger effect = lower value 0.948 | S. cerevisiae deletion strains, locus YML120C, strain ndi1, stronger effect = lower value 0.939 | S. cerevisiae deletion strains, locus YML124C, strain tub3, stronger effect = lower value 0.969 | S. cerevisiae deletion strains, locus YMR058W, strain fet3, stronger effect = lower value 0.952 | S. cerevisiae deletion strains, locus YMR078C, strain ctf18, stronger effect = lower value 0.957 | S. cerevisiae deletion strains, locus YMR125W, strain sto1, stronger effect = lower value 0.966 | S. cerevisiae deletion strains, locus YMR129W, stronger effect = lower value 0.967 | S. cerevisiae deletion strains, locus YMR205C, strain PFK2, stronger effect = lower value 0.899 | S. cerevisiae deletion strains, locus YMR223W, strain ubp8, stronger effect = lower value 0.925 | S. cerevisiae deletion strains, locus YMR231W, strain pep5, stronger effect = lower value 0.984 | S. cerevisiae deletion strains, locus YMR263W, strain SAP30, stronger effect = lower value 0.981 | S. cerevisiae deletion strains, locus YMR307W, strain GAS1, stronger effect = lower value 1.06 | S. cerevisiae deletion strains, locus YNL067W, strain RPL9B, stronger effect = lower value 0.954 | S. cerevisiae deletion strains, locus YNL128W, strain TEP1, stronger effect = lower value 0.989 | S. cerevisiae deletion strains, locus YNL183C, strain NPR1, stronger effect = lower value 0.868 | S. cerevisiae deletion strains, locus YNL209W, strain ssb2, stronger effect = lower value 0.968 | S. cerevisiae deletion strains, locus YNL233W, strain BNI4, stronger effect = lower value 0.931 | S. cerevisiae deletion strains, locus YNL248C, strain rpa49, stronger effect = lower value 0.905 | S. cerevisiae deletion strains, locus YNL250W, strain rad50, stronger effect = lower value 0.987 | S. cerevisiae deletion strains, locus YNL271C, strain bni1, stronger effect = lower value 0.95 | S. cerevisiae deletion strains, locus YNL298W, strain CLA4, stronger effect = lower value 0.954 | S. cerevisiae deletion strains, locus YNL322C, strain KRE1 (second series), stronger effect = lower value 0.973 | S. cerevisiae deletion strains, locus YNL322C, strain KRE1, stronger effect = lower value 0.989 | S. cerevisiae deletion strains, locus YNR049C, strain mso1, stronger effect = lower value 0.954 | S. cerevisiae deletion strains, locus YNR052C, strain pop2, stronger effect = lower value 1 | S. cerevisiae deletion strains, locus YOL006C, strain TOP1, stronger effect = lower value 0.725 | S. cerevisiae deletion strains, locus YOL012C, strain htz1 1.34 | S. cerevisiae deletion strains, locus YOL147C, strain pex11, stronger effect = lower value 0.974 | S. cerevisiae deletion strains, locus YOR001W, strain rrp6, stronger effect = lower value 0.916 | S. cerevisiae deletion strains, locus YOR061W, strain CKA2, stronger effect = lower value 0.988 | S. cerevisiae deletion strains, locus YOR069W, strain VPS5, stronger effect = lower value 0.991 | S. cerevisiae deletion strains, locus YOR070C, strain gyp1, stronger effect = lower value 0.965 | S. cerevisiae deletion strains, locus YOR080W, strain dia2, stronger effect = lower value 0.985 | S. cerevisiae deletion strains, locus YOR083W, strain WHI5, stronger effect = lower value 0.97 | S. cerevisiae deletion strains, locus YOR136W, strain idh2, stronger effect = lower value 0.987 | S. cerevisiae deletion strains, locus YOR144C, strain elg1, stronger effect = lower value 0.974 | S. cerevisiae deletion strains, locus YOR265W, strain rbl2, stronger effect = lower value 0.957 | S. cerevisiae deletion strains, locus YOR270C, strain vph1, stronger effect = lower value 0.927 | S. cerevisiae deletion strains, locus YOR290C, strain snf2, stronger effect = lower value 0.941 | S. cerevisiae deletion strains, locus YOR316C, strain cot1, stronger effect = lower value 0.974 | S. cerevisiae deletion strains, locus YPL051W, strain arl3, stronger effect = lower value 0.96 | S. cerevisiae deletion strains, locus YPL078C, strain atp4, stronger effect = lower value 0.933 | S. cerevisiae deletion strains, locus YPL106C, strain sse1, stronger effect = lower value 1 | S. cerevisiae deletion strains, locus YPL240C, strain hsp82, stronger effect = lower value 0.958 | S. cerevisiae deletion strains, locus YPL241C, strain CIN2, stronger effect = lower value 0.99 | S. cerevisiae deletion strains, locus YPL256C, strain CLN2, stronger effect = lower value 0.832 | S. cerevisiae deletion strains, locus YPR119W, strain clb2, stronger effect = lower value 0.975 | S. cerevisiae deletion strains, locus YPR141C, strain kar3, stronger effect = lower value 0.949 | S. cerevisiae deletion strains, locus YPR163C, strain tif3, stronger effect = lower value 0.975 | S. cerevisiae deletion strains, locus YPR167C, strain met16, stronger effect = lower value 0.96 | S. cerevisiae deletion strains, strain wtn01, stronger effect = lower value 0.928 | S. cerevisiae strains, strain wild type, stronger effect = lower value 0.984
